Values without a mark were called inactive.
compound: C#CCNC(=O)CCSSCCC(=O)NCCc1ccc(C=O)c(C=O)c1; assay: lysine labeling ratio R10:1 (500 µM / 50 µM probe), SILAC-ABPP in living cells; higher = lower intrinsic lysine reactivity toward the probe, active = 2 or less; conditions: HeLa; probe concentrations 500 vs 50 µM
Procedure, shortened: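 An alkyne-tagged lysine probe with a disulfide linker labelled living HeLa cells in PBS at room temperature at either 50 µM or 500 µM, using SILAC light and heavy cells in forward and reverse label swaps. Lysates were mixed, clicked to biotin-azide, trypsin-digested, enriched on neutravidin, DTT-released, alkylated and measured by LC-MS/MS on a TIMS-TOF Pro. Each lysine's R is the filtered median high-probe/low-probe MS1 peptide ratio, combined as the median over forward and reverse replicates, with 20 as the upper limit.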

UniProt P15311, sequence (P15311 whole entry): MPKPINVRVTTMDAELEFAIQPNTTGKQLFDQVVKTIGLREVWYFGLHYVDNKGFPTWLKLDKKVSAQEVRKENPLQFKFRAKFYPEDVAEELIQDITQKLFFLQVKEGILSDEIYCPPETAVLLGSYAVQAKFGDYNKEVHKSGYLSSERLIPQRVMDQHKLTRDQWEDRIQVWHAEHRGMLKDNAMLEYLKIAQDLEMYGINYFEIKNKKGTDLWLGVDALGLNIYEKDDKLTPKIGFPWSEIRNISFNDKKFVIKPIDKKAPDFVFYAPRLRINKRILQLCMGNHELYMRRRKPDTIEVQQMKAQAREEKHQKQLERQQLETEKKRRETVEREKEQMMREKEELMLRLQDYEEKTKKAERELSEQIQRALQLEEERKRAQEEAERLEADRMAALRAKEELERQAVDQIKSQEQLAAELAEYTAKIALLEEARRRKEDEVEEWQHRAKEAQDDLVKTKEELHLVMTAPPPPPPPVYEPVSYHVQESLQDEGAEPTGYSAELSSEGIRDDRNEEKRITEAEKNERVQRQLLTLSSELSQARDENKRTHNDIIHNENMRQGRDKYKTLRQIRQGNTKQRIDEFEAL
UniProt Q13813, sequence (Q13813 whole entry): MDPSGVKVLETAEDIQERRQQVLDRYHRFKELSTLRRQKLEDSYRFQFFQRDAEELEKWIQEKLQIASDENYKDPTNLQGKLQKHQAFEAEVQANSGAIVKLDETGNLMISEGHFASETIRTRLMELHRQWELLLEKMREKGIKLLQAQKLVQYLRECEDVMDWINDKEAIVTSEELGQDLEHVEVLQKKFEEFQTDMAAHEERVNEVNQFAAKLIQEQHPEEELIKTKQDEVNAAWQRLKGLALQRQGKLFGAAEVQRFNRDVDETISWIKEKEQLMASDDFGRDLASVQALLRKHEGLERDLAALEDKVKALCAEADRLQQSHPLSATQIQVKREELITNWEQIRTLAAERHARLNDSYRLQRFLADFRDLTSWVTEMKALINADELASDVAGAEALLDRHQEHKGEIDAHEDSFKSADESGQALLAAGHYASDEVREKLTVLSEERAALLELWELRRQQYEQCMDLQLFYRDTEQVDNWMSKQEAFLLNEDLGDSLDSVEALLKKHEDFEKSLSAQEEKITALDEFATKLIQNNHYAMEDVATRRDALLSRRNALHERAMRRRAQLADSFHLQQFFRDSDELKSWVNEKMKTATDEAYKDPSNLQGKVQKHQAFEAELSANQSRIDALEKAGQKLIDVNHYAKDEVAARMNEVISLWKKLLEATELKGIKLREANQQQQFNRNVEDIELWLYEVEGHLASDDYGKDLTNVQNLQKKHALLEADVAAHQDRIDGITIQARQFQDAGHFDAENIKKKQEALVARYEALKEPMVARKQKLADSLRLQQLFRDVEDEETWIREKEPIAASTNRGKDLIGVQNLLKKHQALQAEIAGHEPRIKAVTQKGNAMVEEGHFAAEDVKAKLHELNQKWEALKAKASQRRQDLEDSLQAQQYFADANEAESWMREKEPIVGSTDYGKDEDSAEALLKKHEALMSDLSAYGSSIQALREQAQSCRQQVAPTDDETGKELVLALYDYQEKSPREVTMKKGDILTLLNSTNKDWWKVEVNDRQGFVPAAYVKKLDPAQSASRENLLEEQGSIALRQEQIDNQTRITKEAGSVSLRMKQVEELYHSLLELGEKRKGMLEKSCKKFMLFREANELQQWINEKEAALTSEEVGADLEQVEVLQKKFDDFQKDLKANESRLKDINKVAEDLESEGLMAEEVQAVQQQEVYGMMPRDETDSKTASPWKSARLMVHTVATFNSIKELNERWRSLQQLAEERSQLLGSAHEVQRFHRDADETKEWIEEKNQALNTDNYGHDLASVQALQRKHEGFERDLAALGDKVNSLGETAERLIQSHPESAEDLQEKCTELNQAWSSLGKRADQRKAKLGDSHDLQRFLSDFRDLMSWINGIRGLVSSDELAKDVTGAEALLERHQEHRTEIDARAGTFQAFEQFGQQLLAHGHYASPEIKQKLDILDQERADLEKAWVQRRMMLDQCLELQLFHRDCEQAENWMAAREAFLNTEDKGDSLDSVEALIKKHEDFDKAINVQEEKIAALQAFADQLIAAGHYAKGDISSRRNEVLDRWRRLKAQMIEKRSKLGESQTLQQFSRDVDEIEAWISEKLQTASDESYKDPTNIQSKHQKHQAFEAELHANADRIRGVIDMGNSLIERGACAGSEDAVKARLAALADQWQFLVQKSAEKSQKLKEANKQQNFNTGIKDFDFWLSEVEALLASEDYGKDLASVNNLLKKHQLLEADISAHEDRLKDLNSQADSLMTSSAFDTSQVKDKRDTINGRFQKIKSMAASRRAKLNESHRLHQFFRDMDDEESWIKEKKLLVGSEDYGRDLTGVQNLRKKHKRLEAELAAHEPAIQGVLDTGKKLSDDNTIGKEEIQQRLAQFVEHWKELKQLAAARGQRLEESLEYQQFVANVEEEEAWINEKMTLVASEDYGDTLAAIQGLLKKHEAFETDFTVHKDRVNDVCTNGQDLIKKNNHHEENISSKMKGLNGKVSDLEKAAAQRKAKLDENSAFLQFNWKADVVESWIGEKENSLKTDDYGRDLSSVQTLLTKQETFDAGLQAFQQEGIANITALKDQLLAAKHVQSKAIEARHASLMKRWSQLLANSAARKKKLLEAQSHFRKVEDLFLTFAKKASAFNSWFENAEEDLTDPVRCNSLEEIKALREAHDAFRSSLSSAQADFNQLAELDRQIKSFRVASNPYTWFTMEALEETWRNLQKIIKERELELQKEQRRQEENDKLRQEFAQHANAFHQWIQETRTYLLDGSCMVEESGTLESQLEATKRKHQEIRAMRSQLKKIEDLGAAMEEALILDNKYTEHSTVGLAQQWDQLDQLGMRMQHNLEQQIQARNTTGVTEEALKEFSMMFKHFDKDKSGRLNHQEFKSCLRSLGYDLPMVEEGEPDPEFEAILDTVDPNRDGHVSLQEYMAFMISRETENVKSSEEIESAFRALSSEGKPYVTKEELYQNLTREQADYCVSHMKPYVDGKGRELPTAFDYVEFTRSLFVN
UniProt Q15907, sequence (Q15907 whole entry): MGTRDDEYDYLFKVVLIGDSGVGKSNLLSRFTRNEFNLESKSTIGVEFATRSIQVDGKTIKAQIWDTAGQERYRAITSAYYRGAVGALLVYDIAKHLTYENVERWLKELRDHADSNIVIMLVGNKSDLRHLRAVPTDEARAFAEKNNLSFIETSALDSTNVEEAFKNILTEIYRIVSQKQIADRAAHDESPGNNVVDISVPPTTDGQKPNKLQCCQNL
UniProt P08195, sequence (P08195 whole entry): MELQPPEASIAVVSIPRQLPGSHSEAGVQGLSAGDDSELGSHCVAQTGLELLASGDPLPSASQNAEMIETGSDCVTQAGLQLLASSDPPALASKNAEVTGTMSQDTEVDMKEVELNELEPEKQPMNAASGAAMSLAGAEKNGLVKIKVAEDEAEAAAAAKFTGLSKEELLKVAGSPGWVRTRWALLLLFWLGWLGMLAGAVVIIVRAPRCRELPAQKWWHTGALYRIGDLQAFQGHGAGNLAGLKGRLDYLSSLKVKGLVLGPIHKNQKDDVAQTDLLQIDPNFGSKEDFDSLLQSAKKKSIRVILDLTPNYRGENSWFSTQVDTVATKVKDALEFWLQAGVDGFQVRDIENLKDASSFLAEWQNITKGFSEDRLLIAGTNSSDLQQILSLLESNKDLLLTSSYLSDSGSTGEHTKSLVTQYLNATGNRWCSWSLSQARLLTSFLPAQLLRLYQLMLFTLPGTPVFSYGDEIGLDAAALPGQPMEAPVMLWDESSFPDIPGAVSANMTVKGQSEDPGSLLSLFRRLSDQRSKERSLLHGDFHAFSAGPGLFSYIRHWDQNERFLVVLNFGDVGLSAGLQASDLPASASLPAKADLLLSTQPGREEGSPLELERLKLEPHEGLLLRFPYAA
UniProt Q03405, sequence (Q03405 whole entry): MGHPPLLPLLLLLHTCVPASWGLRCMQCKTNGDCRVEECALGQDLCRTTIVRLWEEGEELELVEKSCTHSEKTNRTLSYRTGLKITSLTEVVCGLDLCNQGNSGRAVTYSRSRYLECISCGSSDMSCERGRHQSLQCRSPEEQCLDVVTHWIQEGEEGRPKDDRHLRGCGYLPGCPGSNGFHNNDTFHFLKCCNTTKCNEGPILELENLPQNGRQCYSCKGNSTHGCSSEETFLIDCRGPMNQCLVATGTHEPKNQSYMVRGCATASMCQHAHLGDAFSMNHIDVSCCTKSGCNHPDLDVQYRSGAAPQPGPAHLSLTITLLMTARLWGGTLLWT
UniProt P07954, sequence (P07954 whole entry): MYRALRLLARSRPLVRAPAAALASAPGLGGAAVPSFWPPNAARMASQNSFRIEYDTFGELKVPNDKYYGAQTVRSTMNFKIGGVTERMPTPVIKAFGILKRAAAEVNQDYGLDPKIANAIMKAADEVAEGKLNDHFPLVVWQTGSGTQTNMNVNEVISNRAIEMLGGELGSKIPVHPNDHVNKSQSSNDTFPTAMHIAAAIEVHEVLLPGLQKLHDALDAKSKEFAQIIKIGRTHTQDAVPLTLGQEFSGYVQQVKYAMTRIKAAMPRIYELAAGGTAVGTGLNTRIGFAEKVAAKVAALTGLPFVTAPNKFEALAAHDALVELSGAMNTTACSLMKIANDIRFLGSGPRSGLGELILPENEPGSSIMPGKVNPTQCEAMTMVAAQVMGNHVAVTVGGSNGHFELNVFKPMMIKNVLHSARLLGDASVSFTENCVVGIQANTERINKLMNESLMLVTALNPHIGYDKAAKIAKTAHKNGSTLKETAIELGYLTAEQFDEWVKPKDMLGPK
UniProt P11233, sequence (P11233 whole entry): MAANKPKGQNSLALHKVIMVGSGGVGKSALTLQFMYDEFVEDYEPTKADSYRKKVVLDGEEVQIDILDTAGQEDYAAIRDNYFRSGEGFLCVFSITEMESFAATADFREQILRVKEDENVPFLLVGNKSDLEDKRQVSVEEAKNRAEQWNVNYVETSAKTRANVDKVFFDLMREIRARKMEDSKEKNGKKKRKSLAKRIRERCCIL

| Target | lysine labeling ratio R10:1 |
| --- | --- |
| GNS (lysine site: K502) (UniProt P15586) | 0.59 (active) |
| RAB11B (lysine site: K179) (UniProt Q15907) | 3.25 |
| STOML2 (lysine site: K187) (UniProt Q9UJZ1) | 1.1 (active) |
| LAMB1 (lysine site: K1495) (UniProt P07942) | 4.06 |
| XRCC6 (lysine site: K299) (UniProt P12956) | 1.09 (active) |
| SPTAN1 (lysine site: K39) (UniProt Q13813) | 2.65 |
| UniProt Q15149 (lysine site: K2339) | 4.2 |
| DSG2 (lysine site: K451) (UniProt Q14126) | 0.823 (active) |
| PTPRS (lysine site: K897) (UniProt Q13332) | 2.19 |
| SERPINH1 (lysine site: K410) (UniProt P50454) | 4.84 |
| UniProt P61160 (lysine site: K368) | 3.41 |
| IL6ST (lysine site: K335) (UniProt P40189) | 0.692 (active) |
| CACNA2D1 (lysine site: K690) (UniProt P54289) | 3.51 |
| UniProt Q14574 (lysine site: K281) | 1.99 (active) |
| EZR (lysine site: K523) (UniProt P15311) | 1.87 (active) |
| HSPA5 (lysine site: K164) (UniProt P11021) | 0.987 (active) |
| PLAUR (lysine site: K29) (UniProt Q03405) | 3.61 |
| PTPRJ (lysine site: K876) (UniProt Q12913) | 3.12 |
| ITGB1 (lysine site: K105) (UniProt P05556) | 6.92 |
| EFNB2 (lysine site: K163) (UniProt P52799) | 1.53 (active) |

| Target | lysine labeling ratio R10:1 |
| --- | --- |
| GPC1 (lysine site: K236) (UniProt P35052) | 3.17 |
| FH (lysine site: K80) (UniProt P07954) | 1.86 (active) |
| CD9 (lysine site: K131) (UniProt P21926) | 7.57 |
| CACYBP (lysine site: K220) (UniProt Q9HB71) | 1.74 (active) |
| RALA (lysine site: K143) (UniProt P11233) | 2.44 |
| UniProt P05787 (lysine site: K325) | 12.1 |
| SLC3A2 (lysine site: K299) (UniProt P08195) | 6.33 |
| ROR2 (lysine site: K97) (UniProt Q01974) | 6.68 |
| PPIA (lysine site: K49) (UniProt P62937) | 3.03 |
| TXNDC5 (lysine site: K429) (UniProt Q8NBS9) | 0.74 (active) |
| UniProt P62805 (lysine site: K32) | 7.5 |
| CD109 (lysine site: K573) (UniProt Q6YHK3) | 2.8 |
| UniProt Q15149 (lysine site: K4140) | 3.87 |
| SPTAN1 (lysine site: K1546) (UniProt Q13813) | 0.8 (active) |
| DDX5 (lysine site: K391) (UniProt P17844) | 10.4 |
| CLTA (lysine site: K141) (UniProt P09496) | 2.25 |
| HNRNPM (lysine site: K388) (UniProt P52272) | 6.02 |
| EZR (lysine site: K400) (UniProt P15311) | 6.03 |
| CCT4 (lysine site: K395) (UniProt P50991) | 3.34 |
| ARPC2 (lysine site: K275) (UniProt O15144) | 2.12 |

— the supplement of paper PMC11001985
